KCNQ2 inh: inhibitors of rat KCNQ2 potassium channel | AID 2156 | CHO-K1 KCNQ2, FluxOR thallium flux, 20 min; stronger effect = lower value | B-score at 10 µM | actives 1.1% (n = 310,000);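 active means fluorescence ratio B-score at most minus 3 library SDs, with starting brightness B-score within 2 library SDs, cut at about -5.5 in these data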
KCNQ2 pot: KCNQ2 (rat) channel potentiation | O88943 | actives 0.54% (n = 310,000) | B-score at 10 µM | CHO-K1 KCNQ2, FluxOR thallium flux fluorescence; stronger effect = higher value;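 active means fluorescence ratio B-score at least 3 SD of library B-scores, with initial fluorescence B-score within 3 of them, cut at about 5.3 in these data; same plate scores as AID 2156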;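 further: B-score of peak minus minimum over baseline fluorescence ratio after K+ and Tl+ stimulus; positive B-score means potentiation of KCNQ2 with more thallium influx and brighter signal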
KCNQ2 inh conf: rat KCNQ2 channel inhibition, confirmatory screen; activity change, negative = inhibition, % at 10 µM; actives 57% (n = 1,000); AID 493025; KCNQ2-expressing cells, thallium flux; stronger effect = lower value; shares compounds with KCNQ2 inh;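 further: 0% = vehicle wells and values are ratio percent relative to vehicle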
KCNQ1 spec: human KCNQ1 activity in KCNQ2 inhibitor specificity screen. activity change, negative = inhibition, % at 10 µM. shares compounds with KCNQ2 inh. AID 493026. KCNQ1-expressing cells, FluxOR thallium flux fluorescence; stronger effect = lower value. actives 15% (n = 1,000);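 active means activity change at least 3 SD of negative controls below their mean in both duplicate wells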;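 further: CHO cells stably transfected with KCNQ1 and depolarized by potassium stimulus; peak minus minimum fluorescence over baseline after thallium addition; 0% = vehicle negative control and -100% = blank without thallium stimulus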
Target sequence (P51787 whole entry, looked up): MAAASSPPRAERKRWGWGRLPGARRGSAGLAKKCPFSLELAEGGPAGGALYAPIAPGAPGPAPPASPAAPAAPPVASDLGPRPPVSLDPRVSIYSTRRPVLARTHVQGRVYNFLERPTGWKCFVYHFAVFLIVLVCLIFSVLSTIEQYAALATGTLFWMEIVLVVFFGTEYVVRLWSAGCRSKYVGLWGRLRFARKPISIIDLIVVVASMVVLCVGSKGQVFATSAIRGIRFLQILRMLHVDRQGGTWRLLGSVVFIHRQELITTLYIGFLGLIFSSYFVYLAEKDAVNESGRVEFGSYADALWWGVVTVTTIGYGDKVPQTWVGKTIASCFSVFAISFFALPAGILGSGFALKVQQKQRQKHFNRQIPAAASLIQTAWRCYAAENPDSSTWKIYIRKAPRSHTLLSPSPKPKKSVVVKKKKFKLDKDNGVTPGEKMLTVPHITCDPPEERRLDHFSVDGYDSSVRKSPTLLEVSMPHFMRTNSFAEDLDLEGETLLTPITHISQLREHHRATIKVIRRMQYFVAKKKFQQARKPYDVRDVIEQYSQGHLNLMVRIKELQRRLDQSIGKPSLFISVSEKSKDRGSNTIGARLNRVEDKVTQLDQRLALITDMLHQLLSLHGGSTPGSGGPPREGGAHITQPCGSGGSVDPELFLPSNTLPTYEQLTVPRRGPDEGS
CHO parental ctr: activity in parental CHO cells lacking KCNQ2. shares compounds with KCNQ2 inh. thallium flux counter-screen; stronger effect = lower value. activity change, % at 10 µM. actives 14% (n = 1,000). AID 493029;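 further: 0% = vehicle negative controls with stimulus buffer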
KCNQ2 patch conf: confirmation of rat KCNQ2 potassium channel inhibitors; shares compounds with KCNQ2 inh; KCNQ2-expressing cells, automated patch clamp current; calls only at 10 µM; actives 49% (n = 550); AID 588531
Active calls of the source: *; i = inactive; . = no result shown; + = active, no number. Hits are enriched below; roughly 1.6% of the tested compounds scored in any of these assays. Unless noted, how the calls were made is not given here.

SMILES	KCNQ2 inh	KCNQ2 pot	others
COc1cc(OC)cc(OC(=O)C2CCN(C(=O)c3ccc(F)cc3)CC2)c1	i	0.56
COc1cccc(NC(=O)Cc2nnc(SCC(=O)NC3CCCC3)n2C)c1	i	.
NC(=O)C1CCN(c2oc(/C=C/c3ccccc3)nc2S(=O)(=O)c2ccccc2)CC1	i	0.01
O=C(CC1C(=O)NCCN1CC1CCCCC1)NCCc1ccc(F)cc1 (centres undefined)	i	.
Cc1c(Br)c([N+](=O)[O-])nn1CC(=O)NCC1CCCO1 (centres undefined)	i	.
CCOC(=O)C1(CCOc2ccccc2)CCN(Cc2ccc(OC)c(COC)c2)CC1	i	.
C=CCn1c(SCC(=O)c2cc(C)n(C(C)COC)c2C)nc2sc(C)c(C)c2c1=O (centres undefined)	-10.8*	-10.8	KCNQ2 inh conf=i;KCNQ1 spec=i;CHO parental ctr=i
N#CCOC(=O)c1c2c(nc3ccccc13)CCC2	i	0.47
O=C(O)CCC1c2cc3c4cc2OC2Oc5cc6c(cc51)C(CCC(=O)O)c1cc5c7cc1OC(O6)c1cc6cc(c1)Oc1cc(cc(C(=O)O)c1)Oc1cc8cc(c1)C(Oc1cc(c(cc1C5CCC(=O)O)C3CCC(=O)O)OC(O4)c1cc(cc(c1)Oc1cc(cc(C(=O)O)c1)O8)Oc1cc(cc(C(=O)O)c1)Oc1cc(cc2c1)Oc1cc(cc(C(=O)O)c1)O6)O7 (centres undefined)	i	1.28
O=C(CCCN=C1NS(=O)(=O)c2ccccc21)OCC(=O)c1ccc(F)cc1	i	.
O=C(NC(=S)N(CC1CCC1)CC1CCCO1)c1cccc([N+](=O)[O-])c1 (centres undefined)	i	2.7
Cc1ccc2nc(-c3ccccc3)cc(C(=O)N(C)CC(=O)Nc3ccccc3Br)c2c1	-8.06*	-8.06	KCNQ2 inh conf=i;KCNQ1 spec=i;CHO parental ctr=i
Clc1cccc(CSc2nnc(-c3sccc3-n3cccc3)o2)c1	i	.
COc1ccc(OC)c(NC(=O)NNC(=O)COc2ccc(-c3ccccc3)cc2)c1	i	.
O=C(c1ccccc1)N1CCN(C(=O)c2nn3c(C(F)(F)F)cc(-c4ccccc4)nc3c2Br)CC1	i	0.12
COc1ccc(C(=O)COC(=O)[C@H](C)Nc2ccc(C(F)(F)F)cc2[N+](=O)[O-])cc1	i	0.01
COc1cccc(C2CC(c3ccccc3Cl)n3nc(N)nc3N2)c1 (centres undefined)	i	0.74
Cc1cc(C)cc(N(CC(=O)NC2CCC(C)CC2)S(=O)(=O)c2c(C)[nH]c(=O)[nH]c2=O)c1 (centres undefined)	i	0.99
CCCN1CCN(C(=O)CCc2nnc3ccc(N4CCN(c5cccc(OC)c5)CC4)nn23)CC1	i	.
CCN1C(=O)N[C@@H](c2cccs2)C(C(C)=O)=C1C	i	1.61
Cc1cc(C(=O)Nc2cccc3ccccc23)c(C)o1	i	1.67
CC1CN(S(=O)(=O)c2cc(C(=O)N(CCc3ccccc3)Cc3ccccc3)ccc2Cl)CC(C)O1 (centres undefined)	-7.18*	-7.18	KCNQ2 inh conf=i;KCNQ1 spec=i;CHO parental ctr=i
O=C(CCN1CCOCC1)c1ccc2c(c1)OCCO2	-7.41*	-7.41	KCNQ2 inh conf=i;KCNQ1 spec=i;CHO parental ctr=i
CC(C)(C)n1nnnc1C(c1ccc(C(F)(F)F)cc1)N(Cc1ccccc1)Cc1ccco1 (centres undefined)	-10.9*	-10.9	KCNQ2 inh conf=-57.0%*;KCNQ1 spec=-57.5%*;CHO parental ctr=-54.0%*
CCCCCCCCCCCCCCCC(O)C(N)CO (centres undefined)	-10.1*	-10.1	KCNQ2 inh conf=i;KCNQ1 spec=i;CHO parental ctr=i
SMILES	KCNQ2 inh	KCNQ2 pot	others
CC1CCN(C(=O)/C(=C/c2ccccc2Cl)c2ccccc2)CC1	-7.51*	-7.51	KCNQ2 inh conf=-32.5%*;KCNQ1 spec=i;CHO parental ctr=i;KCNQ2 patch conf=i
O=C(O)c1ccccc1/C=N/Nc1nc(N2CCCCC2)nc(N2CCCCC2)n1	i	.
COc1ccc(S(=O)(=O)N2CCOCC2)cc1NC(=O)c1cccc(Cl)c1	i	0.75
CCOC(=O)c1c(NC(=O)CSc2nccn2C)sc(C(=O)NC)c1C	i	.
COc1cc(CNC2CCCC2)cc(Cl)c1OCc1ccc(F)cc1	i	.
CCCCNc1c(-c2cccc(-c3cc(C(C)=O)cs3)c2)nc2ccc(C)cn12	i	.
C/C(=N\Nc1nc(C)cc(-c2ccccc2)n1)c1ccc(C)o1	-6.07*	-6.07
COc1ccc(-c2c[n+]3c4n2CCCCC4=C(c2ccc(Br)cc2)C3)cc1	-8.68*	-8.68	KCNQ2 inh conf=-33.0%*;KCNQ1 spec=i;CHO parental ctr=i;KCNQ2 patch conf=i
CN1CCN(Cn2cc(/C=C/C(=O)c3ccccc3)c3ccccc32)CC1	-9.18*	-9.18	KCNQ2 inh conf=-34.0%*;KCNQ1 spec=i;CHO parental ctr=i;KCNQ2 patch conf=+
Cc1ccc(Nc2nc(-c3ccc(C)cc3)c(CC(=O)O)s2)cc1	i	1.71
NNc1cc([N+](=O)[O-])cc2c1C(=O)N(Cc1ccccc1)S2=O (centres undefined)	i	0.42
O=C1COc2ccc(C(=O)COc3ccc(Cl)cc3Br)cc2N1	i	0.28
Oc1ccccc1N=Nc1nc(-c2ccccc2)c(-c2ccccc2)[nH]1	-6.6*	-6.6	KCNQ2 inh conf=i;KCNQ1 spec=i;CHO parental ctr=i
CCc1c(C)sc2nc3c(C(=O)N4CCOCC4)cc(C(=O)c4cc(F)ccc4O)cn3c(=O)c12	-8.48*	-8.48	KCNQ2 inh conf=-24.5%*;KCNQ1 spec=i;CHO parental ctr=i;KCNQ2 patch conf=+
COCCn1c(SCC(=O)Nc2ccccc2OC)nc2ccccc21	i	.
COc1ccc(NC(=O)CCCC(=O)NCCc2ccc(OC)c(OC)c2)cc1	i	1.47
Cc1ccc2nc(-c3ccccc3)cc(C(=O)N3CCc4ccccc4C3)c2c1	-8.32*	-8.32	KCNQ2 inh conf=i;KCNQ1 spec=i;CHO parental ctr=i
CC(NC(=O)COC(=O)C1CCC1)c1ccccc1 (centres undefined)	i	.
CN(C)C(=O)c1c2c(nc3ccccc13)-c1ccccc1CC2	-6.14*	-6.14
CN(CCCCOc1ccc(F)cc1)Cc1ccccc1	i	1.03
COc1ccc(NC(=O)C(OC)c2ccccc2)cc1Cl (centres undefined)	i	2.5
CCOc1ccc(N(CC(=O)N2CC=C(c3ccccc3)CC2)S(=O)(=O)c2c(C)noc2C)cc1	-8.62*	-8.62	KCNQ2 inh conf=i;KCNQ1 spec=i;CHO parental ctr=i
CC(C)(Oc1ccc(Cl)cc1)C(=O)N1CCN(c2ccccn2)CC1	-7.38*	-7.38	KCNQ2 inh conf=i;KCNQ1 spec=i;CHO parental ctr=i
NC(=O)N/N=C/c1coc2ccc3ccccc3c2c1=O	i	1.33
C[C@]1(CO)CCC[C@@]2(C)C1CC[C@@H](CO)[C@@H]2CCc1ccoc1 (some centres undefined)	i	1.95
SMILES	KCNQ2 inh	KCNQ2 pot	others
Cc1c(C)n(C(=O)CN2CCN(c3ccccc3)CC2)c2ccccc12	-7.82*	-7.82	KCNQ2 inh conf=i;KCNQ1 spec=i;CHO parental ctr=i
NC(=O)CSc1nnc(COc2cccc3ccccc23)o1	i	1.12
Cc1nc(N2CCN(c3ccccc3)CC2)nc2c1C(=O)CC(C)C2 (centres undefined)	i	.
CC(=O)C1=C(C)N(Cc2ccccc2)C(=O)N[C@H]1c1ccco1	i	.
O=C(NCc1ccc2c(c1)OCO2)NC12CC3CC(CC(C3)C1)C2	i	25.2*
Clc1cccc(/C=N/Nc2nnc(Cl)c3ccccc23)c1	i	.
CC[C@H](C)[C@H](NC(N)=O)C(=O)NCCc1ccc(Cl)cc1Cl	i	0.93
COc1ccc(-c2n[nH]c(C)c2-c2cnn(-c3ccccc3)c2)c(O)c1	-8.03*	-8.03	KCNQ2 inh conf=i;KCNQ1 spec=i;CHO parental ctr=i
Cc1ccccc1OCc1nc2ccccc2c(=O)n1/N=C/c1cn[nH]c1-c1ccccc1	i	.

Compound activity from PubChem.
